# This is a sample that favours compounds with a hit; in the whole collection about 6.7% have one here.
# Pf Dd2 growth: blocks growth of Plasmodium falciparum Dd2 parasites; P. falciparum Dd2 growth, SYBR Green, 72 h; stronger effect = lower value; activity change, % at 10 µM; actives 2.3% (n = 94,000); in the data active means activity change below about -80%; inconclusive means no clear call, values can overlap the other calls
# T cruzi growth-1: blocks T. cruzi growth in NIH3T3 culture; inhibition, % at 8.34 µM; T. cruzi beta-gal in NIH3T3, GalScreen luminescence, 90 h; actives 5.9% (n = 77,000); AID 624255;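 active means mean inhibition above about 93%, with at least 55% of replicates each passing it, limit read from the data, passing the limit was not always enough; inconclusive means only one of those two conditions holds; inactive means neither condition holds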
# C diff HTS: inhibitors of Clostridium difficile growth. Clostridium difficile clinical isolate growth, OD600, 24 h; stronger effect = lower value. growth activity, negative = inhibition, % at 16 µg/mL (by protocol). actives 0.25% (n = 86,000);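 active means mean growth activity at or below -80% and every replicate also at or below -80%; inconclusive means mean at or below -80% but some replicate above -80%; inactive means mean growth activity above -80%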;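 further: 0% = DMSO wells and -100% = levofloxacin 16 µg/mL wells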
# T cruzi growth-2: blocks T. cruzi growth in NIH3T3 host cells | inhibition, % at 8.35 µM | shares compounds with T cruzi growth-1 | T. cruzi beta-gal in NIH3T3, GalScreen luminescence, 90 h | actives 72% (n = 5,600);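 active means mean replicate inhibition above about 95% and at least 55% of replicates individually reaching it, limit read from the data; inconclusive means only one of the two criteria is met; inactive means neither criterion is met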
# T cruzi growth-3: blocks T. cruzi growth in NIH3T3 host cells. actives 21% (n = 5,600). T. cruzi beta-gal in NIH3T3, GalScreen luminescence, 90 h. inhibition, % at 2.09 µM. shares compounds with T cruzi growth-1. AID 651740;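 active means mean inhibition above about 95%, with at least 55% of replicates also reaching it, limit read from the data; inconclusive means meets just one of the two conditions; inactive means meets neither condition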;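 further: plate controls were neutral control median for no effect and positive control median for full effect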
# 3T3 cytotox: cytotoxicity in mouse NIH/3T3 fibroblasts; shares compounds with T cruzi growth-1; NIH/3T3 viability, CellTiter-Glo ATP luminescence, 90 h; cytotoxicity (signal decrease), % at 8.35 µM; actives 14% (n = 5,600); AID 651742;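 active means mean signal decrease across replicates above about 35% based on untreated-well scatter, with enough replicates individually passing, limit read from the data; inconclusive means no rule stated though some were filed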;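 further: 0% = median of neutral control wells and 100% = median of positive control wells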
# 3T3 cytotox 2: cytotoxicity in mouse NIH/3T3 fibroblasts; shares compounds with T cruzi growth-1; NIH/3T3 viability, CellTiter-Glo ATP luminescence, 90 h; inhibition, % at 24.9 µM; actives 56% (n = 5,600); AID 651744;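 active means mean loss of cell viability signal at or above a set limit, and enough replicates individually reaching it; inconclusive means meets only the mean limit or only the replicate share; inactive means meets neither condition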;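 further: 0% = median of neutral control wells and 100% = median of positive control wells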
# Numbers without * were called inactive; u = inconclusive; x = not tested or not shown.
SMILES,Pf Dd2 growth,T cruzi growth-1,C diff HTS,T cruzi growth-2,T cruzi growth-3,3T3 cytotox,3T3 cytotox 2
C[C@@H](NC(=O)[C@H]1[C@H](CO)[C@H]2Cn3c(cccc3=O)[C@@H]1N2C(=O)C1CC1)c1ccccc1,5,103*,-3,30,12,11,3
C[C@@H]1CN([C@H](C)CO)S(=O)(=O)c2ccc(Br)cc2O[C@H]1CN(C)S(=O)(=O)c1ccc(F)cc1,-29,97*,5,113*,38,24,61*
Cc1noc(C)c1NC(=O)N(C)C[C@H]1OCCCC[C@@H](C)Oc2ccc(NC(=O)NC3CCCCC3)cc2C(=O)N([C@H](C)CO)C[C@@H]1C,-14,71,-14,x,x,x,x
COc1cccc(CN2[C@@H]3CNC[C@H]2C3c2ccc(/C=C/c3ccccc3)cc2)c1 (stereo partly specified),-48,x,39,x,x,x,x
C[C@H]1CCCCO[C@H](CN(C)C(=O)Nc2ccc3c(c2)OCO3)[C@@H](C)CN([C@@H](C)CO)C(=O)c2cc(NS(C)(=O)=O)ccc2O1,10,-29,3,x,x,x,x
Cc1cccc(-c2ccc(C3[C@@H]4CN(Cc5ccccc5)C[C@H]3N4)cc2)c1 (stereo partly specified),-11,x,-36,x,x,x,x
C[C@H](CO)N1C[C@H](C)[C@@H](CN(C)C(=O)Nc2ccc(C(F)(F)F)cc2)Oc2ccc(NS(=O)(=O)c3ccc(Cl)cc3)cc2CC1=O,-8,-4,9,x,x,x,x
C[C@@H]1CN([C@@H](C)CO)C(=O)CCCn2cc(nn2)CO[C@@H]1CN(C)C(=O)Nc1cccc(C(F)(F)F)c1,1,152*,-5,-26,6,12,-3
C/C=C/c1ccc([C@@H]2[C@@H](CO)N3CCCCN(C(=O)Nc4ccc(F)cc4)C[C@@H]23)cc1,-36,97*,37,108*,39,17,74*
CC(=O)Nc1ccc2c(c1)C(=O)N(C)[C@@H]1CC[C@H](CC(=O)NCc3ccc4c(c3)OCO4)O[C@@H]1CO2,-7,6,19,x,x,x,x
C[C@@H]1CCCCO[C@H](CN(C)S(=O)(=O)c2cccs2)[C@H](C)CN([C@@H](C)CO)C(=O)c2cc(NC(=O)NC3CCCCC3)ccc2O1,-84*,100*,7,105*,35,-4,5
O=C(c1ccncc1)N1C[C@@H]2[C@H](c3ccccc31)[C@@H](CO)N2C(=O)Nc1ccccc1Cl,-1,17,2,x,x,x,x
N#C[C@@H]1[C@@H](c2ccc(-c3ccc(F)cc3)cc2)[C@H](CO)N1c1nc(-c2ccccc2)cs1,4,103*,6,107*,71,11,25
CCCNC(=O)N1CC2(CCN(Cc3cccc(OC)c3)CC2)c2c([nH]c3cc(OC)ccc23)[C@@H]1CO,-79,x,-11,x,x,x,x
COc1ccc2c3c(n(C)c2c1)[C@H](CO)N(Cc1cccc(F)c1)CC31CCN(C)CC1,-47,x,12,x,x,x,x
O=C(CN1CCOCC1)N1CCCCN2[C@@H](CO)[C@@H](c3ccc(-c4ccccc4)cc3)[C@@H]2C1,1,91*,0,75,-15,-5,12
C[C@H]1CCCCO[C@H](CN(C)Cc2ccc(C(=O)O)cc2)[C@@H](C)CN([C@@H](C)CO)C(=O)c2cc(NC(=O)Nc3cccc4ccccc34)ccc2O1,67,19,2,x,x,x,x
COc1ccccc1-c1ccc2c(c1)O[C@@H](CN(C)C(C)=O)[C@H](C)CN([C@H](C)CO)S2(=O)=O,18,16,3,x,x,x,x
CN1CCN(C(=O)C[C@@H]2CC[C@@H](NC(=O)Nc3ccccc3F)[C@@H](CO)O2)CC1,-6,35,-1,x,x,x,x
C[C@H](CO)N1C[C@H](C)[C@@H](CN(C)Cc2ccc(Cl)c(Cl)c2)Oc2ccc(NC(=O)NC3CCCCC3)cc2C1=O,9,7,4,x,x,x,x
C[C@H](CO)N1C[C@H](C)[C@@H](CN(C)Cc2ccc(Cl)c(Cl)c2)Oc2c(NC(=O)Nc3ccc4c(c3)OCO4)cccc2C1=O,-38,85,x,x,x,x,x
C/C=C/c1ccc2c(c1)O[C@H](CN(C)C(=O)Nc1ccc(F)cc1)[C@@H](C)CN([C@H](C)CO)S2(=O)=O,-3,39,10,x,x,x,x
C[C@H](CO)N1C[C@H](C)[C@H](CN(C)C(=O)C2CC2)Oc2cc(C#Cc3ccncc3)ccc2S1(=O)=O,-56,105*,x,105*,-9,22,65*
CNC[C@@H]1OCCCC[C@@H](C)Oc2ccc(NC(=O)NC3CCCCC3)cc2C(=O)N([C@H](C)CO)C[C@H]1C,x,9,-1,x,x,x,x
Cc1noc(C)c1NC(=O)Nc1ccc2c(c1)C(=O)N([C@@H](C)CO)C[C@@H](C)[C@H](CN(C)S(C)(=O)=O)OCCCC[C@@H](C)O2,-2,x,-4,x,x,x,x
SMILES,Pf Dd2 growth,T cruzi growth-1,C diff HTS,T cruzi growth-2,T cruzi growth-3,3T3 cytotox,3T3 cytotox 2
C[C@H](CO)N1C[C@H](C)[C@H](CN(C)Cc2ccc(C(=O)Nc3ccccc3N)cc2)Oc2ccc(NS(=O)(=O)c3ccc(Cl)cc3)cc2C1=O,-60,76,2,x,x,x,x
CCCN1C[C@@H](C)[C@H](OC)CN(C)C(=O)c2ccc(NC(=O)c3cccc(F)c3)cc2OC[C@H]1C,-87*,102*,x,104*,63,11,37*
Cc1ccc(S(=O)(=O)Nc2cccc3c2O[C@H](CN(C)S(=O)(=O)c2cccs2)[C@H](C)CN([C@@H](C)CO)C3=O)cc1,-27,x,7,x,x,x,x
C[C@H]1CN([C@@H](C)CO)C(=O)c2cc(C#CCc3ccccc3)cnc2O[C@@H]1CN(C)CC1CCCC1,-88*,109*,-1,103*,u,19,103*
CN1c2ccc(C#Cc3ccc(F)cc3)cc2[C@H]2[C@H](CCN2S(=O)(=O)c2ccccc2F)[C@@H]1CO,-9,77,-6,x,x,x,x
COc1ccccc1S(=O)(=O)N(C)C[C@@H]1Oc2cc(/C=C/c3ccccc3)ccc2S(=O)(=O)N([C@H](C)CO)C[C@@H]1C,u,128*,12,100*,103*,-4,29*
CC(=O)N(C)C[C@@H]1Oc2cc(C#Cc3cccc(F)c3)ccc2S(=O)(=O)N([C@@H](C)CO)C[C@H]1C,-59,9,24,x,x,x,x
C[C@@H]1CCCCO[C@@H](CN(C)S(=O)(=O)c2cccs2)[C@@H](C)CN([C@H](C)CO)C(=O)c2cc(NC(=O)Cc3ccccc3)ccc2O1,-54,-148,5,x,x,x,x
C[C@@H]1CN([C@@H](C)CO)S(=O)(=O)c2ccc(C#C[C@@H](C)O)cc2O[C@H]1CN(C)Cc1cccnc1,-20,36,-6,x,x,x,x
O=C(c1cccc(F)c1)N1CCCCN2[C@H](CO)[C@@H](c3ccc(/C=C/c4ccccc4)cc3)[C@@H]2C1,-4,109*,-7,100*,19,17,10
CO[C@H]1CN(C)C(=O)c2ccc(NC(=O)C3CCOCC3)cc2OC[C@H](C)NC[C@@H]1C,39,x,-3,x,x,x,x

# Source: PubChem
